The source made the active and inactive calls.

This assay in a line: cell viability in Huh7 cells, primary screen, cytotoxicity control for HCV replication inhibitor project, CellTiter-Glo luminescence, basal, 48 h (AID 1143).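 Also: Huh7 hepatoma cells carrying a hepatitis C replication reporter with no stimulus; test concentration not given here.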 Conditions: Huh7 HCV replicon, higher = more signal, called active from +8 up or from −8 down. Background: Cellular ATP, detected with luciferase, serves as a proxy for viable cell number.
With `CC(C)Cc1ccc(CN2CC[C@@H](NC(=O)Nc3ccccc3)C2)cc1`, the z-score was -8.72 (active).

Consider `CC(C)C[C@@H]1NC(=O)[C@@H]2C[C@H](C(=O)NCCCCN(C)C)[C@H](c3cccc(OCCO)c3)N2C1=O`, for which the z-score is -0.193 (inactive).

With `CC1CC/C=C\[C@H]2OC34C=CCN(C(C)C)C(=O)[C@H]3N(CCCCCCO)C(=O)[C@@H]4C2C(=O)O1` (stereo not given in full), the z-score was -0.183 (inactive).

For `COc1ccc(CCNC(=O)[C@@]2(Sc3ccc(C)cc3)CC(=O)N(C3Cc4ccccc4C3)[C@@H]2c2ccc(CO)cc2)cc1`, the z-score was -5.12 (inactive).

Consider `COc1ccc(-c2nc(-c3ccccc3)c3c(c2C)CO[Si]3(C(C)C)C(C)C)cn1`, for which the z-score is -0.483 (inactive).

Regarding `CCCC[C@@H]1C[C@H]1[C@@H](NC(=O)c1cccs1)c1ccc(C(F)(F)F)cc1`, the z-score was -0.368 (inactive).

Take `CN1C(=O)C2C=CC(C(O)c3ccc(F)cc3)N(Nc3ccccc3)C2C1=O` (stereo not given): the z-score was 0.457 (inactive).

For `OCC1CC(c2ccccc2)=NO1` (stereo not given), the z-score is 0.414 (inactive).

As for `COC1OC[C@]2(C)[C@H]3C4=C(CN2C(=O)OC(C)(C)C)[C@H](C)C(CO)C(CO)C4CC[C@@H]13` (stereo not given in full), the z-score is -0.14 (inactive).

For `NCCCCCCNC(=O)[C@@H]1C[C@@H]2C(=O)N[C@@H](CCCCN)C(=O)N2[C@@H]1c1cccc(OCCO)c1`, the z-score was 0.0957 (inactive).

As for `CCOC(=O)C1=C[C@@H](c2ccccc2)N(S(=O)(=O)c2ccc(C)cc2)[C@H]1c1ccccc1Cl`, the z-score is -3.97 (inactive).

Take `CCOc1cc(C(O)C2C=CC3C(=O)N(c4ccccc4)C(=O)C3N2Nc2ccc(C#N)cc2)ccc1O` (stereo not given): the z-score is 0.423 (inactive).

For the compound `CCCCCCCCCCC(O)C1C=CC2C(=O)N(C)C(=O)C2N1NC(=O)OC(C)(C)C` (stereo not given), the z-score is -3.15 (inactive).

Regarding `NCCCCCNC(=O)[C@@H]1C[C@@H]2C(=O)NCC(=O)N2[C@@H]1c1cccc(OCCO)c1`, the z-score is 0.267 (inactive).

As for `[N-]=[N+]=NCc1ccccc1[C@H]1OC(c2ccc(OCCCO)cc2)=N[C@@]1(CCS(=O)(=O)c1ccccc1)C(=O)N1CCCCC1`, the z-score is -1.56 (inactive).

`CCOC(=O)C[C@H]1[C@H](OC(=O)c2ccccc2-c2ccccc2)[C@@H](NC(=O)c2ccc(-c3ccccc3)cc2)c2cc(OCCCO)ccc2N1C(=O)c1ccc2ccccc2n1`: the z-score was 0.0395 (inactive).

Turning to `CCCCCCc1nc(C2CC2)cc2c1[Si](C(C)C)(C(C)C)OC2`, the z-score is -2.44 (inactive).

Regarding `O=C1C[C@@](C(=O)NCCN2CCOCC2)(c2ccc([N+](=O)[O-])cc2)[C@@H](c2ccc(CO)cc2I)N1C1CCCCC1`, the z-score was -4.95 (inactive).

For the compound `COC(=O)[C@@]1(Cc2ccc(OC)cc2)[C@H]2c3cc(C(=O)N4CCCC4)n(Cc4c(-c5ccccc5)noc4C)c3C[C@H]2CN1C(=O)c1ccccc1`, the z-score is -3.29 (inactive).

Turning to `CC(C)(C)N1CC=CC23O[C@@H]4C=CCCOC(=O)C4[C@H]2C(=O)N(CCO)[C@@H]3C1=O` (stereo not given in full), the z-score was 0.297 (inactive).

On to `O=C1O[C@@H](c2ccccc2)[C@@H](c2ccccc2)N2[C@@H](c3ccccc3OCCO)[C@]3(C(=O)Nc4ccc(C#CCCO)cc43)[C@@H](C(=O)N3CCCCCCC3)[C@H]12`, for which the z-score was -3.74 (inactive).

Turning to `CO[C@]12C=C(Br)[C@@H](C[C@@H]1c1cccc(C)c1)[C@@]1(CO1)C2=O`, the z-score is -0.795 (inactive).

Regarding `O=C1C2C=CC(C(O)c3ccccc3)N(Nc3ccccc3F)C2C(=O)N1c1ccccc1` (stereo not given), the z-score was -1.7 (inactive).

Regarding `CC[C@H]1C2=C3C(CC[C@H]4C(OCc5ccc(F)cc5C(F)(F)F)OC[C@](C)([C@@H]34)N(C(=O)OC(C)(C)C)C2)C(COC)C1COC` (stereo not given in full), the z-score is 0.0724 (inactive).

As to `Cc1ccc(S[C@]2(C(=O)O)CC(=O)N(C3Cc4ccccc4C3)[C@@H]2c2ccc(CO)cc2)cc1`, the z-score is 0.121 (inactive).

In the case of `COc1ccc(NC(=O)O[C@H]2[C@H](OC(=O)Nc3ccccc3)[C@@H](OC(=O)Nc3ccccc3)[C@@H](OC)O[C@@H]2CO)cc1`, the z-score was -4.91 (inactive).

For `CCCC[C@@H]1C[C@H]1[C@@H](NC(=O)Cc1ccccc1)c1ccc(-c2ccccc2)cc1`, the z-score was -1.31 (inactive).

With `N#Cc1ccc(NN2C(C(O)c3ccc(F)cc3)C=CC3C(=O)N(c4ccccc4)C(=O)C32)cc1` (stereo not given), the z-score was 0.632 (inactive).

Take `[N-]=[N+]=NCc1ccccc1C[C@]1(C(N)=O)N=C(c2ccc(OCCCO)cc2)O[C@H]1c1ccccc1`: the z-score is -3.8 (inactive).

On to `COCCCNC(=O)[C@@]1(Cc2ccccc2N=[N+]=[N-])N=C(c2ccc(OCCCO)cc2)O[C@H]1c1ccccc1`, for which the z-score is -4.36 (inactive).

Turning to `CN(C)CCCNC(=O)[C@@H]1c2ccccc2C(=O)N(Cc2ccccc2Cl)[C@H]1c1ccc(CO)cc1`, the z-score is -1.77 (inactive).

Regarding `C=C(/C(=C/C[C@H](OC(=O)c1ccncc1)c1ccc(CO)o1)c1cc(C(=O)OC)ccc1OC)C(C)C`, the z-score is -0.398 (inactive).

For the compound `C=CCC(OC(C)=O)[C@@H]1[C@@H](N(Cc2ccc(-c3cccc(C(F)(F)F)c3)o2)C(=O)c2ccc(-c3ccccc3)cc2)c2cc(OCCCO)ccc2N1C(=O)c1ccc2ccccc2n1` (stereo not given in full), the z-score is 0.0285 (inactive).

For the compound `CCCCN1CC=CC23O[C@@H]4/C=C\CCC(C)OC(=O)C4[C@H]2C(=O)N(C(CO)C(C)C)[C@@H]3C1=O` (stereo not given in full), the z-score is 0.415 (inactive).

As to `[N-]=[N+]=Nc1ccccc1[C@H]1OC(c2ccc(OCCCO)cc2)=N[C@@]1(Cc1ccccc1)C(=O)N1CCCCC1`, the z-score was -3.95 (inactive).

The values are drawn from PubChem BioAssay.
